Assay outcomes (PubChem)
JMJD2A Tudor: JMJD2A Tudor domain (human) inhibition. O75164. AlphaScreen JMJD2A-Tudor / H3K4me3 peptide binding. Potency, µM (series often up to 114 µM), for inactives: top-dose activity change, negative = inhibition, most hits filed as inhibitors. 390,000 tested, 4.4% active; further: potency means the concentration at half of the fitted maximal effect; on the % scale 0 is the no-effect control and ±100 the full control effect; nearly all actives have a fitted effect of over 50% in size
Target sequence (O75164 whole entry, looked up, the tested form may be a part): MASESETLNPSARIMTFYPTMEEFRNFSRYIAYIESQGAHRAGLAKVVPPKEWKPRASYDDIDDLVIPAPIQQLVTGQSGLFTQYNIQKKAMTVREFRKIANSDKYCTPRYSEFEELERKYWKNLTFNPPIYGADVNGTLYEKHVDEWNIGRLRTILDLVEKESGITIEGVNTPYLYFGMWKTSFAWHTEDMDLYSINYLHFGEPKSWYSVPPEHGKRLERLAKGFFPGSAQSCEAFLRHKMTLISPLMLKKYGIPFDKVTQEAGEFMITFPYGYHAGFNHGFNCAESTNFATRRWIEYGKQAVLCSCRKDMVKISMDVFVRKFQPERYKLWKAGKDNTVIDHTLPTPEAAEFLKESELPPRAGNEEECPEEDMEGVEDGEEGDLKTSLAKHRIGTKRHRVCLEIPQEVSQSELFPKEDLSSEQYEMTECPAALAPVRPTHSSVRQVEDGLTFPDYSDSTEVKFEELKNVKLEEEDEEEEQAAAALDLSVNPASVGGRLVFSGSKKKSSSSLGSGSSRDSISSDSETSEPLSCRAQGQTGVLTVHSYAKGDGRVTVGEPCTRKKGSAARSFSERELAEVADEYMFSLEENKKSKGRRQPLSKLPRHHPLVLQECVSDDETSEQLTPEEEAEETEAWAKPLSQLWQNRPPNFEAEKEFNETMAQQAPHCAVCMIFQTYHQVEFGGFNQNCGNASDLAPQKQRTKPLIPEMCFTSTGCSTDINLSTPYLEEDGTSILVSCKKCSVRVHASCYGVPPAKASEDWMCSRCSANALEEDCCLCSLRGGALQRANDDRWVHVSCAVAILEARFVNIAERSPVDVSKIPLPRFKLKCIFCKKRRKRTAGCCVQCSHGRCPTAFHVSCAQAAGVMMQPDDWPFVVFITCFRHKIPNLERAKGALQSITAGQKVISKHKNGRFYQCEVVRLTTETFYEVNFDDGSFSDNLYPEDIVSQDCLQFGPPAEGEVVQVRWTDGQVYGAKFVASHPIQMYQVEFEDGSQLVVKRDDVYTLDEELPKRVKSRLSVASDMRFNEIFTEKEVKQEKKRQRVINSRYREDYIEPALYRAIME
HP1b binding inh: blocks HP1-beta chromodomain binding to methylated histone tails; AlphaScreen HP1-beta / biotin-H3K9me3 peptide binding; 390,000 tested, 0.56% active; Potency, µM (titrated, usually from 114 µM), without a hit: top-dose activity change, negative = inhibition, most hits filed as inhibitors; P83916; AID 540317; further: potency means the concentration at half of the fitted maximal effect; nearly all actives have a fitted effect of over 70% in size
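HP1-beta protein (50 nM final) preincubated 30 min at room temperature with biotinylated H3(1-18)K9me3 peptide (50 nM) in PBS pH 7.4, 0.01% Tween-20, then compound added for 30 min. AlphaScreen streptavidin donor/nickel chelate acceptor beads (10 ug/mL final), 30 min dark, luminescence read.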
G9a inh: G9a (human) methyltransferase inhibition | Q96KQ7 | G9a H3K9 monomethylation, AlphaScreen, 2 h | Potency, µM (top dose mostly 102 µM), for inactives: top-dose activity, negative = inhibition, most hits filed as inhibitors | 350,000 tested, 8.8% active; further: potency means the concentration at half of the fitted maximal effect; on the % scale 0 is the no-effect control and ±100 the full control effect; nearly all actives have a fitted effect of over 75% in size
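Using a bead-based AlphaScreen, monomethylated H3K9 product from 2 h room-temperature reactions (G9a 20 nM, peptide 500 nM, SAM 20 uM) was detected with 0.5 ug/mL rabbit anti-H3K9me1 antibody.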
CtBP-E1A blk: CtBP/E1A binding inhibition. AlphaScreen GST-E1A/His-CtBP binding, 1536-well; stronger effect = lower value. 340,000 tested, 0.49% active. AID 651724. activity change, % (test concentration not listed); in the data active means activity change below about -65%; inconclusive means mostly about -30% to -63%; further: on the % scale 0 is the no-effect control and ±100 the full control effect
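AlphaScreen with 125 nM GST-E1A and 125 nM His-CtBP (5X stocks) in Tris pH 8.0, 300 mM NaCl, BSA, Tween 20, TCEP. Compounds preincubated 2 h at 37 deg C, then glutathione donor/nickel acceptor beads added for 1 h at 37 deg C in dark.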
Six1-Eya2 blk: blocks human Six1 binding to Eya2; Q15475+O00167; AlphaScreen GST-Six1/His-Eya2 binding, biochemical; stronger effect = lower value; activity change, % (concentration not given with the values); 360,000 tested, 0.56% active; in the data active means activity change below about -65%; inconclusive means mostly about -30% to -63%; further: on the % scale 0 is the no-effect control and ±100 the full control effect
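Compounds are tested against tagged Six1 and Eya2 proteins bridged by glutathione donor and nickel acceptor beads; after a one-hour incubation at 37 °C without light, AlphaScreen emission is recorded.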
BAZ2B block: inhibitors of human BAZ2B bromodomain; Q9UIF8; AlphaScreen BAZ2B-H3K14Ac peptide displacement; Potency, µM (highest dose often 114 µM), for inactives: at the highest dose activity change, negative = inhibition, hits mostly inhibitors; 360,000 tested, 4.4% active; AID 504333; further: potency means the concentration at half of the fitted maximal effect; on the % scale 0 is the no-effect control and ±100 the full control effect; nearly all actives have a fitted effect of over 60% in size
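Inhibition is scored as reduced AlphaScreen emission. The BAZ2B/b-H3(5-23)K14Ac complex (50 nM each) in PBS pH 7.4, 0.01% Tween-20 meets compound (up to 110 uM) for 30 min at RT before bead addition.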
The depositor's hits bear a star; ? = inconclusive; . = not tested or not shown; [ ] = another dose, or the depositor's remark. The list is not random: actives were taken first. Their share in the collection is about 10%. Unless noted, the call rests on the fitted dose curve; in most records, active means well fitted inhibition curve with a large enough effect; inconclusive means small, poorly fitted or top-dose-only effect; inactive means no such curve, though single readings can be large or run the other way.

SMILES	JMJD2A Tudor	HP1b binding inh	G9a inh	CtBP-E1A blk	Six1-Eya2 blk	BAZ2B block
OCCN1CCN(c2ncnc3c2c(-c2ccccc2)cn3-c2ccc(Br)cc2)CC1	35µM*	-33%	35µM*	3	-16	45µM*
CSc1nnc(-c2ccc(S(=O)(=O)N3CCOCC3)cc2)n1C	-3%	44%	22µM*	-9	-1	-17%
Cc1ccc(-n2nnnc2SCn2nnc3ccccc3c2=O)c(C)c1	?	13%	-2%[59 µM]	10	-3	3%
CCCc1n[nH]c2c1/C(=N\O)CCC2	-12%	35%	-2%[12.7 µM]	-1	3	-2%
C#CCOCCOCCOCCNc1nc(N2CCN(C(=O)[C@H]([C@@H](C)CC)n3cc(CCCCN)nn3)CC2)nc(N2CCN(C(=O)[C@H](C)n3cc(CCCN=C(N)N)nn3)CC2)n1	-22%	19%	9%[2.33 µM]	0	2	-19%
COc1ccc(Nc2nc(-c3ccncc3)nc3ccccc23)cc1	4%	32%	12%	4	-7	6%
CC1(C)OC(=O)C(=Cc2ccc(-c3ccc(Cl)c(C(=O)O)c3)o2)C(=O)O1	?	19%	14µM*	7	-23	79µM*
S=c1[nH]nc(-c2ccco2)n1C1CCCCC1	3.2µM*	?	2µM*	11	4	-12%
COc1ccc2[nH]c(=O)c(-c3nnn(-c4ccc(Cl)nc4)n3)cc2c1	50µM*	4%	.	-3	-4	.
CC(=O)Nc1ccc(NC(=O)c2ccco2)cc1	-7%	23%	18%[2.33 µM]	1	3	10%
C#CCOCCOCCOCCNc1nc(OC)nc(N2CCN(C(=O)[C@H](CCCCN)n3cc(C(N)CO)nn3)CC2)n1 (stereo partly drawn)	.	.	-20%[12.7 µM]	.	.	?
COC(=O)c1cc2oc(C)cc2n1CC(=O)Nc1ccc(C)c(C)c1	-25%	2%	?	-16	-10	-6%
O=C(N/N=C/c1ccc(C(=O)O)cc1)C1=NNC(c2ccccc2)(c2ccccc2)C1	79µM*	35%	0%	.	5	?
N#Cc1nc(Cc2ccccc2)oc1N1CCC(Cc2ccccc2)CC1	-34%	?	?	?	?	?
O=S(=O)(O)c1ccc(SCc2ccccc2)nc1	89µM*	24%	.	12	2	.
CCCCN(CC)CCNC(=O)CCn1cnc2onc(-c3ccc(F)cc3)c2c1=O	-15%	-9%	-26%[59 µM]	.	.	7%[57.1 µM]
COc1cccc2cc(C(=O)C3=C(O)C(=O)N(CCN4CCOCC4)C3c3cccs3)oc12 (stereo not drawn)	79µM*	7%	17%[59 µM]	-5	6	-8%
CCOC(=O)C1=NN(c2ccccc2)C(=O)C1	-5%	24%	.	.	6	-37%
Cc1ccc(-c2ccc(CCC(=O)O)n2-c2cccc(O)c2)cc1	?	-4%	14µM*	-3	-4	?
Cc1cccc(C(=O)NC(=S)NNC(=O)COc2c(C)cccc2C)c1	?	-20%	7.9µM*	-1	1	-12%
CC(=O)Nc1cc(-c2cccc(C(=O)N(C)C)c2)cn2c(-c3ccc(C(C)=O)cc3)cnc12	.	.	.	1	-4	.
COc1cccc(CN2CCN(C(=O)CC(C)C)CC2)c1	5.6µM*	-57%	18µM*	6	5	56µM*
Cc1ccc(NC(=O)c2cnc(SCC(=O)N3CCOCC3)n(C)c2=O)cc1	-15%	20%	10%[59 µM]	.	.	-3%
Fc1ccc(-n2ncc3c(NC4CCCCCC4)ncnc32)cc1	11%	52%	9%[59 µM]	.	.	18%
